Bioassay records from PubChem.
BoNT-F LC inh: BoNT F light chain protease inhibition. inhibition, % at 10 µM. actives 0.22% (n = 360,000). Multiplex microsphere protease cleavage assay, flow cytometry; in the data active means inhibition above about 35%, passing the limit was not always enough; inconclusive means no clear call, values can overlap the other calls
Anthrax LF inh2: blocks Bacillus anthracis lethal factor protease; P15917; multiplex microsphere protease cleavage assay, LF; inhibition, % at 10 µM; actives 0.12% (n = 360,000)
BoNT-A LC inh2: inhibitors of Botulinum neurotoxin A light chain protease; multiplex microsphere protease substrate cleavage, flow cytometry; AID 588499; actives 0.17% (n = 360,000); inhibition, % at 10 µM
Bead autofluor: flagged as autofluorescent in microsphere protease counterscreen. compound autofluorescence counterscreen, microsphere flow cytometry; hits give high values. fluorescence intensity (concentration not given with the values). actives 3.1% (n = 360,000). AID 624483; in the data active means fluorescence intensity above about 16000; inconclusive means no clear call, values can overlap the other calls
Each line names hits and unclear results; the compound was inactive in the other large screens. An excerpt weighted towards active compounds, which were near 3.5% of everything screened. Unless noted, no stated cut-off is given here; in the data, active means inhibition above about 30%; inconclusive means no clear call, values can overlap the other calls; inactive means below that.

O=C(NCc1ccc2c(c1)OCO2)C1CCN(c2ccc(S(=O)(=O)N3CCCC3)cc2)CC1	Bead autofluor 19826
COC(=O)COC(=O)c1ccc(-n2nnnc2SC)cc1	Bead autofluor 22577
NC(=O)c1c(-c2ccccc2)oc2ccc(O)cc12	Bead autofluor 22271
O=C(NCc1cccs1)c1noc2c1CCCCC2	Bead autofluor 16908
CCc1ccc(/C=N\n2cnnc2)cc1	BoNT-F LC inh 45, Anthrax LF inh2 inconclusive
Cc1occc1C(=O)N(Cc1nc(-c2ccccc2)no1)C(C)C	none
O=C(CNCc1cccs1)Nc1ccc(OC(F)(F)F)cc1	none
CCOCCn1c(N2CCN(c3ccc(OC)cc3)CC2)nc2c1c(=O)n(C)c(=O)n2C	none
COc1cc(NC(=O)CSCc2cnn(-c3ccccc3)c2-n2cccc2)cc(OC)c1	none
O=C(NC1CCCC1)C1c2ccccc2C(=O)N1C1CCCCC1 (centres undefined)	Bead autofluor 19915
O=C(CSc1nnc(-c2cccc(Cl)c2)o1)Nc1ccc2c(c1)OCCO2	BoNT-A LC inh2 inconclusive, Bead autofluor 22299
O=C1CN(C(=O)COc2ccc(F)cc2Br)c2ccccc2N1	none
CCOC(=O)N1CCN(c2ccccc2OC)CC1	none
COc1ccc2c(Cl)c(C(=O)N/N=C/c3ccc4c(c3)OCO4)sc2c1	none
COc1ccc(S(=O)(=O)n2[nH]c(=O)c(CCO)c2C)c([N+](=O)[O-])c1	none
COc1ccc(C(O)c2ncc(-c3ccccc3Cl)[nH]2)cc1F (centres undefined)	none
CCCCCCn1c(SCC(=O)Nc2cc(C)on2)nc2ccccc2c1=O	Bead autofluor 16827
NC(=O)COc1ccc(/C=N\NC(=O)CC(=O)NCCc2ccccc2)cc1	none
COc1ccc(NC(=O)CN2C(=O)C(C)Oc3ccccc32)cc1 (centres undefined)	Bead autofluor 23500
O=C1N/C(=C\c2ccc(O)cc2)C(=O)c2ccccc21	Bead autofluor 19019
CCCCn1c(N)c(-c2nc3ccccc3s2)c2c([N+](=O)[O-])nn(CC)c(=O)c21	none
CCOc1ccc(Cl)cc1CSc1n[nH]c(CC)n1	Bead autofluor 22875
COC(=O)c1ccccc1NC(=O)c1noc2c1CCCC2	Bead autofluor 19950
Cc1cc(C)c(C)c(OCCCCn2cnc3ccccc3c2=O)c1	Bead autofluor 23324
CN(C)S(=O)(=O)c1ccc(C(=O)Nc2ccccc2C(=O)O)cc1	none
Cc1ccc(S(=O)(=O)CCC(=O)N2CCN(c3ccc(Cl)cc3)CC2)cc1	Bead autofluor 17240
COC(=O)c1nc(NC(=O)c2ccc(Br)cc2)n[nH]1	none
COc1ccc(Nc2ncnc3sc(-c4ccccc4)cc23)cc1	BoNT-A LC inh2 inconclusive, Bead autofluor 19970
CCN1CCN(C(=S)c2ccc(OCC(=O)N3CCOCC3)cc2)CC1	Bead autofluor 19327
CCOc1ccc(NC(=O)CSCc2cnn(-c3ccccc3)c2-n2cccc2)cc1	Bead autofluor 19959
Cc1[nH]c2ccccc2c1/C=N/NC(=O)c1cccc(S(=O)(=O)Nc2ccccc2Cl)c1	BoNT-A LC inh2 35
CCOc1ccc(/C=N/n2cnnc2)cc1	BoNT-A LC inh2 inconclusive, Bead autofluor 17072
CC12C=CC3(CN(Cc4ccccc4)C(=O)C3C1C(=O)NC1CC1)O2 (centres undefined)	Bead autofluor 22134
O=C(c1ccco1)N(CCC(c1ccccc1)c1ccco1)Cc1ccc(F)cc1 (centres undefined)	Bead autofluor 16623
Cc1nc(NC(C)c2ccccc2)c2c3c(sc2n1)CCC3 (centres undefined)	Bead autofluor 16604
O=S1(=O)CC/C(=N\O)c2ccccc21	BoNT-A LC inh2 inconclusive, Bead autofluor 23882
CCCNS(=O)(=O)c1ccc2c(c1)n(C)c(=O)n2C	none
CC(=O)NCCn1c(SCc2cc(=O)n3cc(Cl)ccc3n2)nc2ccccc2c1=O	BoNT-A LC inh2 inconclusive, Bead autofluor 21005
O=C1CC2(CCN(C(=O)C(=O)c3c[nH]c4ccccc34)CC2)Oc2ccccc21	none
CC(C)(C)NC(=O)C(c1ccccc1)N(C(=O)CNC(=O)c1cccs1)c1cccnc1 (centres undefined)	none
COc1cccc(CN2CCNC(=O)C2CC(=O)N(C)C2CCOCC2)c1OC (centres undefined)	none
Cc1noc(C)c1CN(C(=S)NC1CC2CCC1C2)c1ccccc1 (centres undefined)	BoNT-F LC inh 42
CCC(=NCCCN1CCOCC1)c1c(O)n(Cc2ccccc2)c(=O)[nH]c1=O	Bead autofluor 19516
CN1C(=S)SC(C)(NO)C1(C)C (centres undefined)	Bead autofluor 18153
CCCCCc1c(C)nc(NCc2ccccc2)[nH]c1=O	BoNT-A LC inh2 inconclusive, Bead autofluor 20180
COc1cccc(N=c2oc3ccccc3cc2-c2nc3ccccc3[nH]2)c1	BoNT-F LC inh 54, Bead autofluor inconclusive
Cc1nc2ccccc2c(=O)n1NC(=O)c1c(O)c2c(n(CC(C)C)c1=O)CCCC2	Bead autofluor 19971
Cc1ccc2[nH]c3c(c2c1)CN(C(=O)CN1CC(C)OC(C)C1)CC3 (centres undefined)	BoNT-F LC inh inconclusive, Bead autofluor 17955
O=C(Nc1ccccc1Cl)c1cc(C2CCCN(C(=O)c3ccccc3)C2)on1 (centres undefined)	none
Cc1cccc(NC(=O)C2CC(=O)OC23CCCCC3)c1 (centres undefined)	none
Cc1nc(Nc2ccc(O)cc2)c2c3c(sc2n1)CCCC3	none
O=C(NCC1CCCO1)c1ccc(Br)c(S(=O)(=O)N2CCOCC2)c1 (centres undefined)	none
CCOc1ccc(NC(=O)CSc2nc3ccsc3c(=O)n2CCCCCC(=O)O)cc1	none
Cc1ccc(CC(NC(=O)c2ccccc2)C(=O)NC(C)C(=O)O)cc1 (centres undefined)	Bead autofluor 21689
CCc1c(O)nc(SCC(=O)Nc2ccc(OC)cc2)n(C2CCCCC2)c1=O	Bead autofluor 24511
COc1nn(CC(=O)N2N=C(C(F)F)CC2(O)C(F)F)cc1[N+](=O)[O-] (centres undefined)	Bead autofluor 23495
CN1CCN(C(=O)CN(Cc2ccc(Cl)cc2)S(C)(=O)=O)CC1	none
COc1ccc(N(C(=O)c2ccn[nH]2)C(C(=O)NC2CCCC2)c2ccc(F)cc2)cc1 (centres undefined)	none
O=C(NC1CCCCC1)NC1C2CC3CC(C2)CC1C3 (centres undefined)	none
CCC1Oc2ccccc2N(CC(=O)Nc2ccccc2OC)C1=O (centres undefined)	BoNT-A LC inh2 inconclusive, Bead autofluor 22225
CCC(=O)NC(c1ccc([N+](=O)[O-])cc1)c1c(O)ccc2ccccc12 (centres undefined)	BoNT-A LC inh2 inconclusive, Bead autofluor 24260
COCCCNC(=O)c1ccc2c(=O)n(CC3CCCO3)c(=S)[nH]c2c1 (centres undefined)	Bead autofluor 16266
c1ccc(Oc2ncnc3sccc23)cc1	none
CCOC(=O)N1CCN(C(=O)c2cc3sccc3n2C)CC1	Bead autofluor 19772
O=C(Nc1ccc2c(c1)OCO2)c1c[nH]c(=O)n(-c2ccc(F)cc2)c1=O	none
CCOc1ccc(N2CC(=O)N(c3ccc(OCC)cc3)CC2=O)cc1	Bead autofluor 22131
